Data taken from ChEMBL document CHEMBL1201862, “PubChem BioAssay data set” (2004).
The campaign covered roughly 400,000 compounds. About 2,100 (0.53%) were called active. Not shown: some 14% with an inconclusive outcome. How the calls were made is not given here. The sample as a whole holds a higher share of actives than the screen did.

Each molecule was assayed against Ataxin-2 (Homo sapiens) (UniProt Q99700) (assay: qHTS for Inhibitors of ATXN expression.).
Type: functional

Sequence of Ataxin-2 (Homo sapiens) (Q99700 whole entry): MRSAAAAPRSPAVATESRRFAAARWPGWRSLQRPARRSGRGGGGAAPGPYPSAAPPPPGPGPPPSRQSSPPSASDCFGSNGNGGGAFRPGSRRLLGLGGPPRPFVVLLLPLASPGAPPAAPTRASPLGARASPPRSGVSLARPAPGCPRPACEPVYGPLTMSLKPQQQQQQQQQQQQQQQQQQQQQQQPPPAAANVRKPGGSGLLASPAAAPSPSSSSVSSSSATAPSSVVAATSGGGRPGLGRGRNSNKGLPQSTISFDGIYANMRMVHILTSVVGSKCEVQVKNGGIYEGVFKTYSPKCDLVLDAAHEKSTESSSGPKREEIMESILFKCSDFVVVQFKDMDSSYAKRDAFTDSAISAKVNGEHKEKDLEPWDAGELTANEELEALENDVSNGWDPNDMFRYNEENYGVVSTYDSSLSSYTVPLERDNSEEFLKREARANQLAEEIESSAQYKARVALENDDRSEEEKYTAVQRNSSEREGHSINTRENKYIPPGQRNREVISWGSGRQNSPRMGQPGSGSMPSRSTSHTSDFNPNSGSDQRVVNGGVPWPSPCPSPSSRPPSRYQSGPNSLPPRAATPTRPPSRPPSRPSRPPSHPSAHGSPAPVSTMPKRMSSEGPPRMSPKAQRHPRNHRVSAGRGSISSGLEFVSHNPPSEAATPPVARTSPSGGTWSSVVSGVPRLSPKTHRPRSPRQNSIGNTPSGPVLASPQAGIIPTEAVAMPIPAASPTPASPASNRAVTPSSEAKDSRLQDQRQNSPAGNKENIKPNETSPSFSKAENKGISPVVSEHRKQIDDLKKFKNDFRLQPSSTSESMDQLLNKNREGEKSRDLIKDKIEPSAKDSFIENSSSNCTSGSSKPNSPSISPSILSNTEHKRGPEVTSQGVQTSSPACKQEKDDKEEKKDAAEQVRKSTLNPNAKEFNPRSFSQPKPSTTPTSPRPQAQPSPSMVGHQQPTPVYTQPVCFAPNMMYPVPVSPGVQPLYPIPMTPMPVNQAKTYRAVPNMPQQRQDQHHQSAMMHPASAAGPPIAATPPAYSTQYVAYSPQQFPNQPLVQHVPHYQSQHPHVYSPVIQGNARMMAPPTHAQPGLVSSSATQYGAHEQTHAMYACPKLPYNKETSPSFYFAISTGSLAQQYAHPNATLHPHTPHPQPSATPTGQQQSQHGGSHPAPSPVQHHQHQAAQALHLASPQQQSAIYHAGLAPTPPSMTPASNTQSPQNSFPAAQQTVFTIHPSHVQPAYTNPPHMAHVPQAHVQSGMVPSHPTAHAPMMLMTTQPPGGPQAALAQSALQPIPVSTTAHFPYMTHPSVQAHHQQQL

Row | SMILES | Potency
1 | Cc1ccc(S(=O)(=O)Nc2cc(C)c(O)c(Sc3nnc(C)[nH]3)c2)cc1 | inactive
2 | CCCCCCc1cc2cc(S(=O)(=O)c3ccc(C)cc3)c(=O)oc2cc1O | inactive
3 | CCC1=NN(C(=O)c2ccccc2O)C(O)(c2ccccc2)C1 (stereo not drawn) | 25.1 µM (active)
4 | Cc1c(CCC(=O)NCCc2ccccc2)c(=O)oc2cc(O)ccc12 | inactive
5 | Cc1ccnc(NC(=O)c2ccccc2NC(=O)c2ccc(Cl)cc2Cl)c1 | inactive
6 | COCCNC(=O)c1c(N)n(CCCn2ccnc2)c2nc3ccccc3nc12 | inactive
7 | CN(Cc1ccc(OC(F)F)cc1)C(=O)C1CCN(S(=O)(=O)c2ccc3c(c2)OCCO3)CC1 | inactive
8 | CCCn1c(=N)c(C(=O)NCC2CCCO2)cc2c(=O)n3cccc(C)c3nc21 (stereo not drawn) | inactive
9 | CN1CCN(c2ccccc2NC(=S)NC(=O)c2cc3ccccc3o2)CC1 | 39.8 µM (active)
10 | CSc1ccc(/C=C/c2ccc3cccc(O)c3n2)cc1 | inactive
11 | COc1ccc(Cc2n[nH]c(=S)n(N)c2=O)cc1 | inactive
12 | O=c1oc2ccccc2cc1-c1nc2c(s1)CCCC2 | inactive
13 | COCCCn1c(C(=O)NCCN2CCOCC2)cc2c(=O)n3ccccc3nc21 | inactive
14 | Cc1nc2ccccc2nc1OCC(=O)Nc1ccc(F)cc1 | inactive
15 | CCOC(=O)C1=NN(C(=O)c2ccc(OC)cc2)C(O)(c2ccc(Cl)cc2)C1 (stereo not drawn) | inactive
16 | Cc1cc2nc(/C=C/c3nc4cc(C)c(C)cc4[nH]3)[nH]c2cc1C | inactive
17 | c1ccc(C2CC(c3cccs3)=NN2c2ccccc2)cc1 (stereo not drawn) | inactive
18 | CC(=O)Nc1nc2n(n1)C(c1ccccc1)C=C(c1ccccc1)N2 (stereo not drawn) | inactive
19 | CC(=O)Nc1ccc2c(=O)n(-c3ccccc3)sc2c1 | 25.1 µM (active)
20 | CCc1nc2ccc(C(=O)Nc3ccc(OC)c(OC)c3)cn2c1N(C)CCC(C)C | 31.6 µM (active)
21 | COc1ccc(Br)cc1C(C[N+](=O)[O-])c1c(N)n(C)c(=O)n(C)c1=O (stereo not drawn) | 17.8 µM (active)
22 | CCCn1c(N)c(C(=O)CSc2nncs2)c(=O)[nH]c1=O | inactive
23 | C(=N\Nc1ncnc2ccccc12)/c1ccccc1 | inactive
24 | Cc1ccc(/C=C2/SC(=S)N(CCC(=O)N3CCN(C)CC3)C2=O)cc1 | 11.9 µM (active)
25 | CC(C)C1OC2(C)OC(=N)C1(C#N)C(C#N)(C#N)C2c1ccccc1 (stereo not drawn) | inactive
26 | Cc1ccnc(NC(=O)c2cc3c(=O)oc4ccc(C)cc4c3s2)c1 | 20 µM (active)
27 | CC(C)c1ccc(S(=O)(=O)N2CCN(C(=O)C3CCCC3)CC2)cc1 | inactive
28 | COc1cccc2sc(N(CCCN(C)C)C(=O)C(c3ccccc3)c3ccccc3)nc12 | 39.8 µM (active)
